Bioassay records deposited in PubChem by several laboratories.
GASC-1 inh: blocks human GASC-1 demethylase activity; GST-JMJD2C(1-420) H3K9me3 demethylation, DELFIA europium; inhibition, % at 2.35 µM; 330,000 compounds, 0.069% hits; AID 2099;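 active = more than half of a compound's replicate wells show inhibition beyond 50%, single wells judged on their own value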;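 note: signal counts dimethyl H3K9 product captured on neutravidin plate; 0% = median of DMSO wells and 100% = 0.3 times that DMSO median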
Target sequence (Q9H3R0 1-420 limits assumed): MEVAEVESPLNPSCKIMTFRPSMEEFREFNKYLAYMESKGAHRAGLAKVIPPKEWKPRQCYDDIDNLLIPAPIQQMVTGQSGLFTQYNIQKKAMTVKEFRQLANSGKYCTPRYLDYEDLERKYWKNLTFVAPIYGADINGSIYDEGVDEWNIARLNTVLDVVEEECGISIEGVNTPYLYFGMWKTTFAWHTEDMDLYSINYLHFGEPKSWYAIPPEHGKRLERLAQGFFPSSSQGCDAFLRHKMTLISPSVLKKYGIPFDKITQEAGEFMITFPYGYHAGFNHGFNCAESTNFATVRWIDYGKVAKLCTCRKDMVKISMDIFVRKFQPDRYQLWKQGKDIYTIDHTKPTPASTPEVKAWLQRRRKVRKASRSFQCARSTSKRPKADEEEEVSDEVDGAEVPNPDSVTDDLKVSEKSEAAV
PfM18AAP inh: PfM18AAP enzyme inhibition | recombinant PfM18AAP, H-Glu-NHMec fluorogenic cleavage | inhibition, % at 7.35 µM | 290,000 compounds, 1.2% hits;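 active = inhibition above the campaign mean inhibition over all tested compounds plus 3 SD, cut at about 28% in these data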;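 note: 0% = plate median of test compound wells and 100% = 2 mM ZnCl2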
ALR inh: inhibitors of human sulfhydryl oxidase ALR; purified ALR, DTT oxidation, H2O2 HRP-luminol luminescence; inhibition, % (no concentration beside the values); AID 485317; 290,000 compounds, 3.8% hits;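 active = mean replicate inhibition above about 79%, with every replicate also reaching it, limit read from the data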
SMARCA2 activ: increases SMARCA2 function in MMTV reporter cells; activation, % at 9.1 µM; MG213 cells, MMTV-luciferase reporter, dexamethasone, overnight; AID 652017; 370,000 compounds, 1% hits; in the data active = activation above about 7.8%;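 note: 0% = vehicle wells and 100% = reference activator wells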
Granule exo inh: lytic granule exocytosis inhibition | TALL-104 LAMP-1 surface exposure, flow cytometry; cells stimulated with thapsigargin and PMA | inhibition, % at 10 µM | 360,000 compounds, 0.66% hits;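 active = inhibition above about 55%, limit read from the data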
MIN6 prolif: MIN6 beta-cell proliferation induction; MIN6 cells proliferation, ATPlite luminescence, 48 h; cells starved in 0.2% serum; 100% = growth in 10% serum; proliferation, % at 10 µM; 330,000 compounds, 0.29% hits; AID 2380;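 active = compounds whose signal lies at least 3.5 SD above the mean of all wells on their plate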;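 note: 0% = DMSO-treated cells in low-serum medium and 100% = 10% serum control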
Active calls of the source: *; . = no result given. In the library only some 5.4% were active in any assay of this set; here they are far more common.

SMILES | GASC-1 inh | PfM18AAP inh | ALR inh | SMARCA2 activ | Granule exo inh | MIN6 prolif
COc1ccc(N2C(=O)CSC2c2cccc(OC)c2OC)cc1 (configuration not stated) | -6 | -1 | -2 | -4 | -3 | .
CCCCNC(=O)c1onc(CSc2ccccc2)c1C(=O)O | -1 | -1 | 19 | 0 | 4 | -1
COC(=O)[C@H](C(C)C)N(CCc1cn(Cc2ccc(C)cc2)nn1)S(=O)(=O)c1ccccc1Br | . | . | . | -4 | . | .
O=C(Nc1ccc(N2CCOCC2)cc1)C1CCCN(S(=O)(=O)c2ccccc2)C1 (configuration not stated) | -14 | 6 | -11 | -4 | 0 | 0
O=C(OC12CCCN(C1)/C(=C/c1ccccc1)C2)c1cccc(F)c1 (configuration not stated) | . | . | . | 4 | . | .
Cc1ccc(-c2nc(-c3ccccc3)no2)cc1 | 1 | 4 | . | 7.8* | -1 | -6
CCn1c(=O)n(CC(=O)Nc2cc(OC)ccc2OC)c(=O)c2ccccc21 | -2 | 3 | 99* | -1 | -3 | -3
Cc1c(OCc2nn[nH]n2)ccc2c3c(c(=O)oc12)CCC(C)C3 (configuration not stated) | -3 | 7 | 98* | -1 | -3 | -3
CCN=c1scc(C)n1/N=C/c1ccsc1 | 2 | 5 | 99* | -1 | 2 | -1
CCN(CC)c1ccc(NC(=O)c2ccco2)c(C)c1 | 6 | 8 | 99* | -2 | -1 | -2
COc1ccc(-n2c(C)cc(C3=NNC(=NC4CC4)SC3)c2C)cc1 | . | 15 | . | 9.8* | 2 | .
O=C1Nc2ccccc2-n2nnnc2C1N1CCN(C(=O)c2ccco2)CC1 (configuration not stated) | . | . | . | -2 | -3 | .
O=C(CSc1cccc[n+]1[O-])c1cc2ccccc2o1 | -12 | -2 | 94* | . | 3 | -6
COc1cccc(NC(=O)c2oc3ccc(S(=O)(=O)N4CCOCC4)cc3c2C)c1 | -3 | -2 | 82* | 2 | -2 | 0
Cc1cc(C)n(-c2nc3ccccc3s2)n1 | -17 | -2 | . | 3 | -1 | -2
CCCN1CCCCC(NC(=O)c2ccc(C)cc2C)C1=O (configuration not stated) | . | . | . | -3 | . | .
CCCCc1c(O)nc(SCC(=O)c2ccccc2)[nH]c1=O | 2 | 0 | 99* | 0 | 1 | -4
Cn1cccc1/C=C1\SC(=Nc2ccccc2)NC1=O | -6 | -10 | 2 | 7 | 56* | 1
O=C(O)c1ccc(-n2c(-c3ccc(Br)cc3)n[nH]c2=S)cc1 | 0 | 7 | 92* | . | -5 | -3
Cc1cccc(C)c1-n1nnnc1C(c1ccnc2ccccc12)N1CCN(C(=O)OCc2ccccc2)CC1 (configuration not stated) | . | . | . | 5 | -2 | .
Cc1cccc(-n2ncc3c(NCCCO)ncnc32)c1 | 8 | 5 | . | 7.9* | -1 | -3
COc1cc(/C=N/NC(=O)C(C)n2nnc3ccccc32)ccc1O (configuration not stated) | -10 | 14 | 97* | -2 | -7 | 0
Nc1ccc(-c2nc3ccc(N)cc3s2)cc1 | -10 | 3 | 99* | 1 | -6 | -6
C#CCNC(=O)C[C@@H]1C(=O)N(CCc2ccc(Cl)cc2)/C2=C/CCCCC[C@@]21C(=O)OCC | . | . | . | 3 | . | .
CC12CCC(C(=O)NCc3ccccc3)(OC1=O)C2(C)C (configuration not stated) | -3 | -8 | -6 | -2 | 1 | -2
COc1ccc(NC2CCCN(C(=O)CCn3cccn3)C2)cc1 (configuration not stated) | -19 | 5 | 99* | 1 | 2 | 4
Cc1ccccc1-c1ccc2c(c1)[C@@H]1C[C@H](N(C)C(=O)Nc3ccccc3)[C@H]([C@H](C)O)CN1CC2 | . | . | . | -3 | . | .
CC(=O)C1=C(c2ccccc2)NC(=S)NC1c1cc(Cl)c(OC(C)C)c(Cl)c1 (configuration not stated) | -12 | -13 | 12 | -3 | -2 | -7
CCOC(=O)c1ccc(NC(=O)CSc2nnc(-c3cc(-c4ccccc4)n[nH]3)n2N)cc1 | . | . | . | -3 | . | .
